Source: PubChem (National Center for Advancing Translational Sciences (NCATS))
HPGD inh = inhibitors of human 15-hydroxyprostaglandin dehydrogenase (HPGD); 4.3% of 150,000 active; purified HPGD, NADH fluorescence kinetic, PGE2 substrate; Potency, µM, actives largely listed as inhibitors; AID 894
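NADH formation kinetics: reaction with 30 uM PGE2 and 1 mM NAD+ (final), 20 nM enzyme, Tris-HCl pH 8 with Tween 20, after 15 min compound preincubation at room temperature. Fluorescence change, last versus first of five reads.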
IMPase Li inh = IMPase inhibition in cells with lithium potentiation. CHO-M1 cells, IP1 TR-FRET (IP-One), carbachol + lithium. Potency, µM (doses to about 59.4 µM), hits mostly inhibitors. 0.35% of 210,000 active; active = well fitted curve in the direction sought with a large enough effect; inconclusive = small, poorly fitted or top-dose-only effect, or another doubt; inactive = no such curve, though single readings can be large; an effect the other way counts as inactive or inconclusive;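 also: IP1 builds up when IMPase is blocked and the TR-FRET signal falls; nearly all actives have a fitted effect of over 50% in size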
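Test compounds were applied to CHO-M1 cells previously cultured for 16–30 h at 2000 per well. A small lithium amount accompanied them; after 30 min at 37C, IP1 was quantified by TR-FRET.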
LMNA splice mod = changes lamin A minigene splicing in HeLa cells; Potency, µM (series often up to 46.1 µM), hits mostly inhibitors; 0.01% of 200,000 active; HeLa LMNA splicing GFP/RFP minigene ratio, 48 h; active = well fitted inhibition curve with a large enough effect in the signal ratio, with a control signal flat, not every such curve was filed as active; inconclusive = small, poorly fitted or top-dose-only effect, or effect the other way, or a change in a side signal; the % refers to the signal ratio
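S3 HeLa cells stably expressing lamin A-EGFP splicing minigene plus DsRed2, 600 cells/well, 48 h compound exposure at 37C. Laser-scanning cytometry; analysed as GFP (500-530 nm)/RFP (575-640 nm) total intensity ratio; 0.5% DMSO vehicle.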
KinaseGlo FLuc = Kinase-Glo luciferase inhibition (counter-screen); Kinase-Glo luciferase, ATP luminescence, 8 min; Potency, µM (highest dose often 38.3 µM), most hits filed as inhibitors; 0.28% of 200,000 active; active = well fitted curve in the direction sought with a large enough effect; inconclusive = small, poorly fitted or top-dose-only effect, or another doubt; inactive = no such curve, though single readings can be large; an effect the other way counts as inactive or inconclusive; also: nearly all actives have a fitted effect of over 60% in size
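Compound is pinned into ATP-containing buffer (10 uM ATP, imidazole pH 7.2, 7 mM MgCl2). Kinase-Glo luciferase reagent is then added. Light output is recorded following an 8-min room-temperature incubation.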
ALDH1A1 block = ALDH1A1 (human) enzyme inhibition; Purified ALDH1A1, NADH fluorescence, propionaldehyde substrate; Potency, µM (series often up to 75.3 µM), most hits filed as inhibitors; 7.3% of 220,000 active; AID 1030
Target sequence (P00352 whole entry, looked up): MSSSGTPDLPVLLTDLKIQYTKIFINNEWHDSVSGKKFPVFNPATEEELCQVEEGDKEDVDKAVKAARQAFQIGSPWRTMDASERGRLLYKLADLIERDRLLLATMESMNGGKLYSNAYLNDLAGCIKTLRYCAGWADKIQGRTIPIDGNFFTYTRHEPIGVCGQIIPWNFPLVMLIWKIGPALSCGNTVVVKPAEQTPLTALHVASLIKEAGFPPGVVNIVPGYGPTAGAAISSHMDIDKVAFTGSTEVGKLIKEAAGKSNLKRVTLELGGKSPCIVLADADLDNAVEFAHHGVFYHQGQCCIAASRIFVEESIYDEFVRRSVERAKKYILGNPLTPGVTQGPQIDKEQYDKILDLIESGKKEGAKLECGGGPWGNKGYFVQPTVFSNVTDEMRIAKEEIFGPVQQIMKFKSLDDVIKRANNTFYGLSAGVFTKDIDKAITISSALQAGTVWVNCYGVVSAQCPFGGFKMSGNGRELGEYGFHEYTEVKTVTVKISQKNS
A number is an active result; – = inactive; ? = inconclusive; · = not tested or not shown; ! = a repeat was not active. Shown are actives, neighbours in structure and some others; about 9% of the full set was active somewhere. Unless noted, calls follow the shape of the dose curve; as a rule, active = well fitted inhibition curve with a large enough effect (not every such curve was filed as active); inconclusive = small, poorly fitted or top-dose-only effect, or another doubt; inactive = no such curve, though single readings can be large or run the other way.

SMILES	HPGD inh	IMPase Li inh	LMNA splice mod	KinaseGlo FLuc	ALDH1A1 block
COC(=O)Nc1csc2c1NC(=O)CCCC2	·	·	·	·	–
CCOC(=O)c1ccc(-n2c(N)c(C(=O)OC)c3nc4ccccc4nc32)cc1	·	·	–	·	·
O=C(Nc1ccccc1C(=O)OCc1cc(=O)n2nc(C3CC3)sc2n1)c1ccc(Cl)cc1	·	·	–	·	·
COc1ccccc1C(=O)NC(=S)Nc1ccc(N2CCOCC2)c(Cl)c1	·	–	·	–	11µM
CCOC(=O)C1CCCN(C2CC(=O)N(c3ccc(N4C(=O)CC(N5CCCC(C(=O)OCC)C5)C4=O)cc3)C2=O)C1 (stereo not drawn)	·	–	·	–	3.2µM
N[C@@H](Cc1c[nH]c2ccc(O)cc12)C(=O)O	–	–	?	–	28µM!
CN1CSC2=C(C#N)C(c3cccc(OCc4ccccc4)c3)CC(=O)N2C1 (stereo not drawn)	14µM	–	?	–	7.9µM
c1ccc2c(N3CCNCC3)nc(-c3ccoc3)nc2c1	–	–	?	–	–
CC(=O)N1CCc2cc(S(=O)(=O)NC(Cc3ccccc3)C(=O)Nc3cc(C)ccn3)ccc21 (stereo not drawn)	–	–	–	–	10µM
O=C(O)C1CCCN1S(=O)(=O)c1ccc(Br)s1 (stereo not drawn) (tested in a mixture with another compound)	–	–	–	–	–
O=C(CSc1ncccn1)NCc1ccc(F)cc1	–	–	–	–	–
O=C1C=C(N2CCCCCC2)C2(CCCCC2)O1	·	–	·	–	8.9µM
O=C(CSCC(=O)NC1CCCC1)Nc1ccccc1	?	–	?	–	–
Cc1ccc(NC(=O)CCNS(=O)(=O)c2cccc3nonc23)cc1Cl	·	–	–	–	?
COc1ccc(OCc2cccc(C(=O)NN)c2)cc1	–	–	?	–	0.316µM
COc1ccccc1N1CCN(C(c2cc3cc(C)ccc3[nH]c2=O)c2nnnn2C2CCCC2)CC1 (stereo not drawn)	–	–	–	–	14.1µM
CCSC1=NC2(CCCCC2)Nc2sc3c(c21)CCCC3	4.47µM	–	–	–	7.08µM
CCOC(=O)N1CCN(S(=O)(=O)c2cc(OCC)ccc2OCC)CC1	–	–	–	–	–
O=C(NCc1cccs1)c1ccc2c(c1)sc1nc(-c3ccccc3)cn12	·	·	–	·	·
CCC(=O)Nc1cccc(-c2cnc3ccccc3n2)c1	–	–	–	–	–
Cn1c(C(=O)OCC(=O)NCc2ccco2)cc2sccc21	?	–	–	–	?
COC(=O)c1ccc2nc(NC(=O)C3CCCCC3)sc2c1	·	–	?	–	25µM
C=CCN=c1scc(-c2ccc(F)cc2)n1/N=C/c1ccccn1	–	–	?	–	–
Cn1c(SCC(=O)c2ccc(F)cc2)nnc1-c1ccccc1N	–	–	?	–	–
O=C1S/C(=C\c2ccc(N3CCOCC3)o2)C(=O)N1Cc1c(F)cccc1Cl	?	–	?	–	0.13µM
SMILES	HPGD inh	IMPase Li inh	LMNA splice mod	KinaseGlo FLuc	ALDH1A1 block
CC(C)Cc1nc2sc3c(=O)[nH]cnc3c2c2c1CCC2	?	10µM	–	–	–
CN1CCN(C(=O)c2ccc(CSc3nc4ccncc4n3Cc3ccc(F)cc3)cc2)CC1	16µM	–	?	–	–
CN(C(=O)c1cnc(N2CCN(c3ncccn3)CC2)c2ccccc12)c1ccc(Cl)cc1	22.4µM	–	?	–	–
O=C1S/C(=C/c2ccc(N3CCOCC3)o2)C(=O)N1Cc1c(F)cccc1Cl	–	–	–	–	0.13µM
Oc1cccc(O)c1O	10µM	–	?	·	1.5µM
CCOC(=O)CNNC(=O)Nc1ccc(Cl)c(Cl)c1	–	–	–	–	–
COc1ccc(-c2ccc(SC)nn2)cc1	·	–	–	4.5µM	–
Cc1ccccc1NC(=O)NC1(C(=O)NCCCN2CCOCC2)CCCCC1	–	–	–	–	–
Fc1cc(F)c(F)c(SCCc2ccncc2)c1F	?	–	?	–	7.9µM
CC(=O)/C=C(\C)Nc1ccc(-c2cnc(-c3ccccc3)o2)cc1	?	8.9µM	–	–	?
COc1ccc(NC(=O)CN2CCC(C(N)=O)(N3CCCCC3)CC2)c(OC)c1	·	–	·	–	–
Cn1cccc1C(=O)OCC(=O)NC(=O)NC1CCCCC1	·	–	–	–	–
O=C(O/N=C1\CCS(=O)(=O)c2sccc21)C1CC1	·	–	·	–	–
CCOC(=O)CC1ON(C)C(=O)N1c1ccc(Cl)cc1Cl (stereo not drawn)	–	–	–	–	?
Nc1nnc(SCC(=O)OCC(=O)NC23CC4CC(CC(C4)C2)C3)s1	·	–	–	–	–
Fc1ccc(SCCc2ccncc2)cc1	–	–	–	–	–
O=C(Nc1ccc(S(=O)(=O)NC2CCCC2)cc1)c1cnccn1	7.9µM	–	–	–	?
CCCCCCCCCCCC(=O)c1c(O)cccc1O	·	·	–	–	?
COC(=O)c1sccc1NC(=S)N1CCC(C)CC1	–	–	–	–	20µM
NNc1cc([N+](=O)[O-])cc2c1C(=O)N(Cc1ccccc1)S2=O (stereo not drawn)	·	–	–	–	14µM
O=C1NCCCc2c1oc1cc(Br)c(O)c(Br)c21	–	–	?	–	4µM
O=C(NC1CCCCC1)c1nn2c(C(F)(F)F)cc(-c3ccco3)nc2c1Br	–	?	–	–	22µM
CCn1c(C)nc2cc(C(=O)n3cc(C(=O)c4cc(F)ccc4O)cn3)ccc21	?	–	–	–	1.41µM
Cc1ccc(C2CC(=O)Oc3ccc(O)cc32)cc1 (stereo not drawn)	?	–	·	–	32µM
COc1ccc(/C=C/C(=O)O)cc1S(=O)(=O)NC1CCS(=O)(=O)C1 (stereo not drawn)	·	–	·	–	–
SMILES	HPGD inh	IMPase Li inh	LMNA splice mod	KinaseGlo FLuc	ALDH1A1 block
Cc1ccc(C(=O)Nc2nnc(S(=O)(=O)N3c4ccccc4CC3C)s2)cc1 (stereo not drawn)	·	·	–	·	·
CC(C)(C)NC(=O)c1oc2ccccc2c1COc1ccccc1	–	–	–	–	–
CS(=O)(=O)N1CCC2(CCCN(C(=O)Nc3ccccc3)C2)CC1	–	–	·	–	–
Cc1c(Br)cc(C(=O)NCc2ccco2)c(C)c1C	25µM	–	–	–	?
O=C(Nc1ccc(N2CCCC2)c(Cl)c1)c1ccccc1[N+](=O)[O-]	–	–	–	–	?
O=C(O)CC/C(=C\c1ccc(N2CCOCC2)c([N+](=O)[O-])c1)c1nc2ccccc2s1	·	–	–	–	6.3µM
